Source: PubChem (several laboratories)
Shown are actives, neighbours in structure and some others; about 2.4% of the full set was active somewhere.
APOBEC3G inh: APOBEC3G (human) deaminase inhibition | Q9HC16 | recombinant A3G, ssDNA deamination FAM/TAMRA fluorescence | inhibition, % at 20 µM | 0.28% of 330,000 active | AID 493012;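 active = inhibition of at least 40% at 20 µM, with no more than 30% in the related APOBEC3A deaminase screen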;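 also: plate controls were DMSO wells with A3G for no effect and wells lacking A3G enzyme for full effect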
Target sequence (Q9HC16 whole entry, looked up): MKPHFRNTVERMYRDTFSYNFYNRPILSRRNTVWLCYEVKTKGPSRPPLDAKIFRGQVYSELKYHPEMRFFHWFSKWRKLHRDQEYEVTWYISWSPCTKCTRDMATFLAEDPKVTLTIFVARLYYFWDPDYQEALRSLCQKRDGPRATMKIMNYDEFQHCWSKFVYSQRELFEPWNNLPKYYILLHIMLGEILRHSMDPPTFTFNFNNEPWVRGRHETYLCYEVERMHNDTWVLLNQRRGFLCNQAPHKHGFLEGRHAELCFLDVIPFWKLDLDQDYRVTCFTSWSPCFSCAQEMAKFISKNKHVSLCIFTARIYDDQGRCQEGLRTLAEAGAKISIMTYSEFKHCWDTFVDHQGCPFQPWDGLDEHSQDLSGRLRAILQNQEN
ADAM10 inh: ADAM10 inhibition, QFRET primary screen; recombinant ADAM10, EDANS/DABCYL FRET peptide cleavage, 3 h; inhibition, % at 7 µM; 0.62% of 370,000 active; AID 720582;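 active = inhibition above a per-campaign cutoff equal to the mean of compounds falling between control-based bounds plus 3 SD, cut at about 20% in these data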;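 also: 0% = DMSO wells while the 100% control is not disclosed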
A3A deaminase: human APOBEC3A DNA deaminase inhibition. recombinant A3A, FAM/TAMRA ssDNA deamination fluorescence. inhibition, % at 20 µM. 0.41% of 330,000 active;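 active = at least 40% inhibition at 20 µM here, with at most 30% in a related deaminase screen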;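 also: plate controls were A3A with DMSO for no effect and wells lacking A3A enzyme for full effect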
ADAM17 inh: inhibitors of human ADAM17 | P78536 | recombinant ADAM17, EDANS/DABCYL FRET peptide cleavage | inhibition, % at 6.95 µM | 0.83% of 370,000 active | AID 720648;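 active = inhibition above the mean of compounds lying between control limits plus 3 SD, set per campaign, cut at about 8.5% in these data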;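 also: 0% = DMSO-only wells as the low control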
NRP1-CendR mod: alters CendR peptide binding to human NRP-1 | FAM-RPARPAR peptide binding to NRP-1, fluorescence polarization | 0.85% of 360,000 active | inhibition, % at 25 µM;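 active = inhibition or corrected inhibition above about 18%, plus a signal ratio from 0.5 to 1.5, limit read from the data, passing the limit was not always enough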
ADAM10 counter: inhibits human ADAM10 in ADAM17 exosite counter-screen | recombinant ADAM10, EDANS/DABCYL FRET peptide cleavage, 3 h | shares compounds with ADAM17 inh | inhibition, % at 6.95 µM | 47% of 2,900 active;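 active = mean inhibition over the triplicate runs exceeds the activity threshold set in the earlier primary screen, cut at about 20% in these data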;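 also: 0% = DMSO wells and 100% = marimastat wells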
ADAM17 confirm: confirmation of inhibitors of human ADAM17; AID 743257; 65% of 2,900 active; recombinant ADAM17, EDANS/DABCYL QFRET peptide cleavage; shares compounds with ADAM17 inh; inhibition, % at 6.95 µM;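 active = mean inhibition across replicates above the hit cutoff set in the primary screen, cut at about 8.5% in these data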;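 also: 0% = DMSO wells and 100% = marimastat wells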
An asterisk follows results filed as active.

`CC(C)=CC(=O)Nc1ccc(Cl)cc1` gave APOBEC3G inh -4.4, ADAM10 inh -4.9, A3A deaminase 0.2, ADAM17 inh 5.4 and NRP1-CendR mod 6.0.
`COc1ccc(NC(=O)Cn2cnc3ccccc3c2=O)cc1OC` gave APOBEC3G inh -12.5, ADAM10 inh -12.7, A3A deaminase -3.4, ADAM17 inh -3.5 and NRP1-CendR mod -9.3.
For Cc1cc(-n2c(C)cc(C(=O)CSc3nnnn3-c3ccccc3)c2C)no1 the results were APOBEC3G inh -2.7, ADAM10 inh 3.5, A3A deaminase -2.5, ADAM17 inh 0.8 and NRP1-CendR mod -10.1.
Screening CCOc1ccc(-c2cn[nH]c2N)cc1 returned APOBEC3G inh -8.7, A3A deaminase 2.2 and NRP1-CendR mod -7.5.
`COC(=O)[C@]12C[C@H](CC(=O)NCc3ccccc3)C(=O)N(Cc3ccccc3)C1=C[C@H](C1CCCC1)O[C@@H]2C` gave ADAM10 inh 6.2 and ADAM17 inh 0.5.
Screening O=C(CNC(=O)c1ccccc1F)N/N=C/c1cc(Br)ccc1OCc1ccccc1 returned APOBEC3G inh 2.7, ADAM10 inh 18.8, A3A deaminase -0.1, ADAM17 inh 8.8*, NRP1-CendR mod -1.5, ADAM10 counter 31.8* and ADAM17 confirm 15.3*.
For Cc1ccc(-n2c(C3CC3c3ccc(Cl)cc3)n[nH]c2=S)cc1 (centres undefined) the results were APOBEC3G inh -0.7, ADAM10 inh 15.9, A3A deaminase 0.9, ADAM17 inh 11.5*, NRP1-CendR mod 11.7, ADAM10 counter 15.6 and ADAM17 confirm 11.9*.
For Cc1ccc(S(=O)(=O)N2CCN(C(=O)COC(=O)c3ncc(Cl)c(Cl)c3Cl)CC2)c(C)c1 the results were ADAM10 inh -10.9, ADAM17 inh 9.0*, NRP1-CendR mod -1.2, ADAM10 counter 8.4 and ADAM17 confirm 8.9*.
CN(CC(=O)Nc1ccc(S(=O)(=O)N2CCCC2)cc1)Cc1cccc(Cl)c1Cl was read as APOBEC3G inh -1.8, ADAM10 inh 13.8, A3A deaminase -1.5, ADAM17 inh 10.1*, NRP1-CendR mod -3.9, ADAM10 counter 8.3 and ADAM17 confirm 8.3.
For CC(C)CNC(=O)OCc1cn(Cc2c(F)cccc2F)nn1 the results were ADAM10 inh 0.7 and ADAM17 inh 0.9.
Screening CC1(C(=O)Nc2ccc(Cl)c(Cl)c2)CCN1C(=O)C1CCCCC1 (centres undefined) returned ADAM10 inh -1.0, ADAM17 inh 10.1*, NRP1-CendR mod 2.0, ADAM10 counter 9.0 and ADAM17 confirm 9.9*.
For COC(=O)[C@]12C[C@H](CC(=O)N3CCOCC3)C(=O)N(CCC3=CCCCC3)C1=C[C@H](C1CCCC1)O[C@@H]2C the results were ADAM10 inh 4.0 and ADAM17 inh 0.5.
Screening CC(=O)NC(c1cccc(F)c1)c1nc(/C=C/c2ccccc2)cs1 (centres undefined) returned ADAM10 inh 9.0, ADAM17 inh 11.3*, NRP1-CendR mod 5.8, ADAM10 counter 10.6 and ADAM17 confirm 5.5.
For CC(C)(C)S(=O)(=O)/C(C#N)=C/c1cccn1S(=O)(=O)c1ccccc1 the results were ADAM10 inh 5.4, ADAM17 inh 9.4*, NRP1-CendR mod 4.3, ADAM10 counter 24.3* and ADAM17 confirm 11.8*.
`Cc1sc2ncnc(N3CCC(C(=O)Nc4ccc(OC(F)F)c(Cl)c4)CC3)c2c1C` gave APOBEC3G inh -0.5, ADAM10 inh 7.2, A3A deaminase 11.1, ADAM17 inh 7.0 and NRP1-CendR mod -11.0.
`COc1ccc(-c2noc(CCC(=O)N3CCN(c4cccc(C)c4C)CC3)n2)cc1` gave APOBEC3G inh -3.4, ADAM10 inh 9.2, A3A deaminase 0.8, ADAM17 inh 9.3*, NRP1-CendR mod 0.9, ADAM10 counter 27.4* and ADAM17 confirm 16.1*.
